Compound activity: PubChem, Buhrlage Lab, Dana-Farber Cancer Institute and Novartis Institutes for BioMedical Research (Cambridge, Mass)
OTUD3 inh: human OTUD3 deubiquitinase inhibition; purified OTUD3, Ub-rhodamine fluorescence, 2 h; inhibition, % at 25 µM; 0.7% of 47,000 active; Q5T2D3
USP30 block: human USP30 deubiquitinase inhibition; Q70CQ3; purified USP30, Ub-rhodamine cleavage fluorescence; inhibition, % at 25 µM; 5.3% of 47,000 active; AID 1645860
Target sequence (Q70CQ3 whole entry, looked up): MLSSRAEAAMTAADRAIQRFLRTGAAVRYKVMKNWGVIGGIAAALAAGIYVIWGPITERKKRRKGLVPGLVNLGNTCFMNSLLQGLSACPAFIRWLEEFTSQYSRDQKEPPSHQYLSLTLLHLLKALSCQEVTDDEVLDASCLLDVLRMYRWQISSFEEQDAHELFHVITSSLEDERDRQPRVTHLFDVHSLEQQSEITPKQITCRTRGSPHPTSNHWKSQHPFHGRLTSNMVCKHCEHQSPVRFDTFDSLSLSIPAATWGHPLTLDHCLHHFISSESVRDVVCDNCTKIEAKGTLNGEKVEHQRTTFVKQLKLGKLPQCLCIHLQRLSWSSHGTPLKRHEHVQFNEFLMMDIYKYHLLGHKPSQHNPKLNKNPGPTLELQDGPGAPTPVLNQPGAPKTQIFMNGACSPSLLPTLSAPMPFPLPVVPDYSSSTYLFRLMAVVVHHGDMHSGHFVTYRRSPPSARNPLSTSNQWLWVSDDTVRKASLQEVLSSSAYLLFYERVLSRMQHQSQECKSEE
USP28 inh: inhibitors of human USP28 deubiquitinase; Q96RU2; purified USP28, Ub-rhodamine cleavage fluorescence, 30 min; inhibition, % at 25 µM; 3% of 47,000 active
USP17 inh: inhibitors of human USP17 deubiquitinase | A8MUK1 | purified USP17, Ub-rhodamine cleavage fluorescence, 3 h | inhibition, % at 50 µM | 6.5% of 47,000 active | AID 1645855
Numbers without * were called inactive. Rows were chosen to be rich in hits. Some 11% of all compounds tested hit in one or more screens of this group. Rule as the data show it: active = inhibition above about 30%; inactive = the rest.

For CCCc1nc2sc3c(N(CC)CC)ncnc3c2c2c1CCC2 the results were OTUD3 inh 1.2, USP30 block -8.6, USP28 inh 52.3* and USP17 inh -2.1.
For Cc1cn2c(S(=O)(=O)N3CCCCC3)c(C(C)C)nc2s1 the results were OTUD3 inh 0.0, USP30 block -4.5, USP28 inh -16.5 and USP17 inh -16.0.
For COc1ccc(Cn2nnc(-c3cccc(Cl)c3)n2)cc1F the results were OTUD3 inh 1.3, USP30 block -10.7, USP28 inh 35.0* and USP17 inh 1.5.
`O=C(c1cccc([N+](=O)[O-])c1)[C@H]1[C@]2(C(=O)Nc3ccccc32)[C@@H]2CCCN2[C@@]12C(=O)Nc1ccccc12` gave OTUD3 inh 18.3, USP30 block 18.0, USP28 inh 35.3* and USP17 inh 6.3.
COc1ccc(CCNC(=O)Cn2cncn2)cc1OC was read as OTUD3 inh -2.3, USP30 block 3.6, USP28 inh -7.7 and USP17 inh -1.7.
Screening COc1ccccc1NC(=O)c1cc(-c2ccccn2)nc2ccccc12 returned OTUD3 inh 9.9, USP30 block 28.2, USP28 inh 2.9 and USP17 inh 58.6*.
Cc1ccccc1-n1ncc(C(=O)Nc2cccc(C#N)c2)c1C1CC1 was read as OTUD3 inh 4.9, USP30 block 0.3, USP28 inh 41.7* and USP17 inh 0.1.
Screening COc1ccccc1CNC(=O)Cc1cc(-c2ccc(Cl)cc2)on1 returned OTUD3 inh -14.3, USP30 block -54.4, USP28 inh -18.0 and USP17 inh 14.1.
For O=C(Cn1c(=O)n(Cc2ccccc2)c(=O)c2nscc21)NCc1ccco1 the results were OTUD3 inh 3.3, USP30 block -22.8, USP28 inh 14.5 and USP17 inh 41.9*.
O=C(Nc1ccc(Cl)cc1)c1noc2c1CCCC2 was read as OTUD3 inh 6.5, USP30 block 34.8*, USP28 inh 18.1 and USP17 inh 17.5.
For CC1OC1C(=O)[C@]1(O)[C@H](C)[C@@H](O)[C@@]23O[C@@]2([C@H](O)c2c(O)cccc2C3=O)[C@H]1O (some centres undefined) the results were OTUD3 inh 9.3, USP30 block -394.3, USP28 inh 7.6 and USP17 inh 72.6*.
Screening Cc1cnnn1-c1ccc(C(=O)Nc2ccc(Cl)cc2Cl)cc1 returned OTUD3 inh 23.3, USP30 block 80.8*, USP28 inh 36.9* and USP17 inh 84.4*.
`CCCS(=O)(=O)NCc1ccc2[nH]c(C)cc2c1` gave OTUD3 inh 4.4 and USP17 inh 29.2.
`CC(C)CCN1C[C@H]2C[C@H](C(=O)N3CCCC3)[C@@H](C1)O2` gave OTUD3 inh -2.6, USP30 block 3.7, USP28 inh -9.6 and USP17 inh -5.5.
For O=C(NCCCN1CCCC1=O)c1ccc(N2CCCC2=O)cc1 the results were OTUD3 inh -5.0, USP30 block 2.3, USP28 inh 0.1 and USP17 inh 1.8.
Screening O=C(CSc1nnnn1-c1ccccc1)NC(C(=O)O)(c1ccccc1)c1ccccc1 returned OTUD3 inh 1.2, USP30 block 5.0, USP28 inh -1.1 and USP17 inh 7.1.
Cc1ccc(NC(=O)COC(=O)Cn2cnc3c2c(=O)n(C)c(=O)n3C)cc1 was read as OTUD3 inh 5.5, USP30 block 3.4, USP28 inh 8.2 and USP17 inh 3.8.
Screening COc1ccc(CC(=O)NCc2cc(-c3ccc(Cl)cc3)on2)cc1 returned OTUD3 inh 5.2, USP30 block 13.4, USP28 inh -2.0 and USP17 inh 16.1.
`Cc1cc(=O)[nH]c(Sc2c(-c3ccccc3)c3cc([N+](=O)[O-])ccc3[nH]c2=O)n1` gave OTUD3 inh -3.6, USP30 block -83.2, USP28 inh 10.1 and USP17 inh 4.8.
CCCCNc1ncnc2c1sc1nc(CCCC)c3c(c12)CC(C)(C)OC3 was read as OTUD3 inh 1.9, USP30 block 14.2, USP28 inh -4.2 and USP17 inh 44.9*.
O=C(Nc1ccccc1)C1CCN(C(=O)c2cc(-c3ccncc3)n[nH]2)CC1 was read as OTUD3 inh -3.2, USP30 block -58.8, USP28 inh -0.6 and USP17 inh -2.4.
Screening O=C(CCC1CCCCC1)Nc1ccccc1C(=O)N1CCOCC1 returned OTUD3 inh 29.1, USP30 block 40.0*, USP28 inh 33.9* and USP17 inh 69.9*.
For CCC(=O)Nc1nc2ccc(NC(=O)Cc3ccc(OC)c(OC)c3)cc2s1 the results were OTUD3 inh -3.2, USP30 block 4.5, USP28 inh -3.8 and USP17 inh 35.6*.
Screening Cc1ccc(NC(=O)CSc2ncnc3nc[nH]c23)c(Cl)c1 returned OTUD3 inh -0.5, USP30 block 7.7, USP28 inh 1.4 and USP17 inh -5.3.
`CC1Oc2ccccc2C(=O)N(Cc2ccc(F)cc2)C1=O` (centres undefined) gave OTUD3 inh 6.1, USP30 block 9.5, USP28 inh 18.0 and USP17 inh 10.3.
`COc1ccc(-c2cc(-c3nnc(CSc4nnc(C)n4-c4ccccc4)o3)c3ccccc3n2)cc1OC` gave OTUD3 inh 0.0, USP30 block -7.3, USP28 inh -1.5 and USP17 inh 36.4*.
Screening COc1ccc(CC(=O)N2CCC(c3nc4ccncc4n3C)C2)cc1 (centres undefined) returned OTUD3 inh -0.5, USP30 block 0.2, USP28 inh -5.3 and USP17 inh 0.7.
`COc1ccc2c(c1)c(=O)c(C(=O)c1ccc(Cl)cc1)cn2CC(=O)Nc1ccc(Cl)cc1` gave OTUD3 inh -20.8, USP30 block -94.4, USP28 inh -26.9 and USP17 inh 0.7.
Screening COCCCn1c(C(N)=O)cc2c(=O)n3cccc(C)c3nc21 returned OTUD3 inh 26.7, USP30 block 18.5, USP28 inh 15.7 and USP17 inh 40.0*.
For O=c1c2[nH]c3ccc(F)cc3c2ncn1Cc1ccc2c(c1)OCO2 the results were OTUD3 inh 8.3, USP30 block 23.6, USP28 inh 11.6 and USP17 inh 17.3.
`COc1ccc(CC(=O)Nc2c(NCc3ccccc3)c3ccccc3oc2=O)cc1` gave OTUD3 inh 13.6, USP30 block 75.1*, USP28 inh 33.6* and USP17 inh 85.2*.
COc1ccc(CCNC(=O)CCCCn2c(=O)c3ccccc3n(Cc3cccc(Cl)c3)c2=O)cc1OC was read as OTUD3 inh 18.4, USP30 block 52.5*, USP28 inh 20.7 and USP17 inh 34.4*.
Screening Cc1ccc(S(=O)(=O)N2CCC3(CC2)NC(=O)c2ccccc2N3)c(C)c1 returned OTUD3 inh 1.5, USP30 block -5.3, USP28 inh 3.3 and USP17 inh 61.5*.
Screening O=C1CCCc2nc(N3CCN(c4ncccn4)CC3)nc(Nc3ccccc3)c21 returned OTUD3 inh 13.9, USP30 block 22.3, USP28 inh 10.3 and USP17 inh 1.1.
`Cc1nc(N2CCN(c3ncccn3)CC2)nc2c1C(=O)CC(/C=C/c1ccccc1)C2` (centres undefined) gave OTUD3 inh -5.4, USP30 block 18.2, USP28 inh 3.9 and USP17 inh 0.0.
